Reference: ChEMBL document CHEMBL3988442, “University of Dundee, Small-Polar-MMV Screening Library” (2021)

molecular target: T1, Aspartate--tRNA(Asp/Asn) ligase (Mycobacterium tuberculosis (strain ATCC 25618 / H37Rv)) (UniProt P9WFW3); assay: Assay for Asp RNA synthetase-1 from Mycobacterium tuberculosis; type: functional; parameters: scale not given: direction of the effect not stated beside the values; settings: 30 µM; note: in the data most compounds retested in dose-response had high values
T1 sequence (whole entry): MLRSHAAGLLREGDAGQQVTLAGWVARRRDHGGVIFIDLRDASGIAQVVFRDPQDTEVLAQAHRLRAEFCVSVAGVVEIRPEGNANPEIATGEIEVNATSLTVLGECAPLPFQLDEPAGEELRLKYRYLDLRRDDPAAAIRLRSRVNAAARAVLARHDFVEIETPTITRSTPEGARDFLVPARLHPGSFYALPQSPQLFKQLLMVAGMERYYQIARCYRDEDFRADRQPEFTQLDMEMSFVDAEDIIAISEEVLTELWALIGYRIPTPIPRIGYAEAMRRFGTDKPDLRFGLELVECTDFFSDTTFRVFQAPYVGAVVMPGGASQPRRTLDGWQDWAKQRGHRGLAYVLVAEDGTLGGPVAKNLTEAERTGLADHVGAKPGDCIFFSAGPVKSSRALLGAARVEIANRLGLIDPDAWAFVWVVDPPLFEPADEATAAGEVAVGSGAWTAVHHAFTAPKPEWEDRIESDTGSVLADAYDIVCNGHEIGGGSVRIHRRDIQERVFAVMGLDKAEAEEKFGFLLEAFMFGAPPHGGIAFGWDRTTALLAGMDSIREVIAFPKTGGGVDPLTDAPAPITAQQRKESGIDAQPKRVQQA

| SMILES | Percent Effect [%] |
| --- | --- |
| CN(C)c1ccc(C(=O)NCC2(c3ccccc3)CCOCC2)cc1 | 1.31 |
| CCc1ccc(OCC(O)CN2CCC(O)CC2)cc1 (stereo not given) | 3.31 |
| CCn1cc(NC(=O)C2CCN(CCOC(C)C)CC2)cn1 | 2.5 |
| CC(C)NC(=O)Nc1ccc(CNCc2cccc(OC(F)F)c2)cc1 | 4.98 |
| CCN(CC)C1CCN(C(=O)NCc2nncn2CC)CC1 | -0.573 |
| COC(=O)CS(=O)(=O)CCC(=O)N1CCCC1c1ccsc1 (stereo not given) | -1.34 |
| Cc1ccc(NC(=O)N(C)Cc2cnn(C)c2)cc1OCC(F)F | 5.84 |
| CN1CCOC(CNC(=O)CCCOc2ccccc2F)C1 (stereo not given) | -5.14 |
| O=C(NCC1CC1)Nc1cccc(N2CCN(CC3CC3)CC2)c1 | -1.59 |
| O=C(Cc1ccccc1F)N1CCN(C(=O)c2ccoc2)CC1 | 5.87 |
| CCCNC(=O)C(C)NC(=O)CCc1ccccc1Br (stereo not given) | 0.362 |
| CCCC(C)C(=O)N1CCC(n2cccc2C(=O)OC)CC1 (stereo not given) | 0.787 |
| CC(C)CCn1c(=O)nc2n1C(=O)N(c1ccc(F)cc1)C2 | -0.24 |
| Cn1cnnc1S(=O)(=O)C1CCN(S(=O)(=O)c2ccc(F)c(Cl)c2)CC1 | 2.04 |
| CCc1noc(CNc2ccc(F)cc2OCC2CC2)n1 | 1.97 |
| O=C1CCSCC(C(=O)N2CCN(C3CCCCC3)CC2)N1 (stereo not given) | -4.14 |
| FC(F)(F)c1cccc(C2(CNCc3ccncc3)CCOCC2)c1 | 2.66 |
| CCc1nc(CCNC(=O)C2CCOC2)sc1C (stereo not given) | -2.83 |
| O=C(Cc1ccc2c(c1)OCCO2)NC1CCN(CC(F)F)CC1 | -1.24 |
| Cc1nnc(N2CC[C@H](OCC3CC3)[C@@H](Cc3ccccc3)C2)s1 | 9.93 |

| SMILES | Percent Effect [%] |
| --- | --- |
| CC(C)c1nccn1C1CCCN(C(=O)c2ccnc(N(C)C)c2)C1 (stereo not given) | 2.16 |
| CN(C)c1cc(C(=O)N2CCCN(Cc3cscn3)CC2)ccn1 | -2.62 |
| O=C(NCC1CCOCC1)[C@@H]1C[C@@H]2CCN(Cc3ccco3)C[C@H]2O1 | 0.32 |
| CCc1cnc2c(c1NCc1cccc(OC)c1)c(=O)n(C)c(=O)n2C | -0.0729 |
| Cc1cc(C)n(CC2CCCN2CCS(=O)(=O)c2ccccc2)n1 (stereo not given) | -0.833 |
| COc1ccc(F)cc1C(C(=O)O)N1CCSCC1 (stereo not given) | 4.05 |
| CCc1noc(C(C)N2CCN(Cc3ncc(C(C)(C)C)o3)CC2)n1 (stereo not given) | -1.28 |
| O=C(NCCc1cccnc1)N1CCCC1c1ccsc1 (stereo not given) | -2.72 |
| Cc1noc(C)c1-c1cncc(C2CCCN2Cc2ccncc2)n1 (stereo not given) | 1.92 |
| CC1c2ncc(CN3CCN(C)CC3)n2CCN1Cc1cccnc1 (stereo not given) | 1.75 |
| CC(Cn1cccn1)NC(=O)NCCc1ccc(Cl)s1 (stereo not given) | 4.37 |
| COc1ccc(-n2ccc(C(=O)N3CCC(C(N)=O)C3)n2)cc1 (stereo not given) | 1.17 |
| CCS(=O)(=O)N1Cc2nccn2CC(Cn2nc(C)nc2C)C1 (stereo not given) | 0.776 |
| Cc1nn(-c2ccccc2)cc1C(=O)N1CCCC(n2cccn2)C1 (stereo not given) | -5.22 |
| O=C(c1ccncc1)N1CCCn2c(CN3CCCCC3)nnc2C1 | -3.93 |
| CNC(=O)[C@@]12CCC3(CCN(S(C)(=O)=O)CC3)[C@@H]1CN(S(C)(=O)=O)C2 | 0.0987 |
| OC(COCc1ccc(Cl)cc1)CN1CCC(c2ccn[nH]2)CC1 (stereo not given) | -1.57 |
| CN(C)C(=O)NC[C@H]1OC[C@@H]2CCN(Cc3ccoc3)C[C@@H]21 | 1.28 |
| CCN1C[C@@H]2[C@@H](OC)CCN(S(=O)(=O)c3ccccc3)[C@@H]2C1 | -4.66 |
| COc1ccc(CN2CCC3(CC2)CCN(c2ncccn2)CC3)cc1 | 2.89 |

molecular target: Shiga toxin 2 (Escherichia coli O157:H7) (UniProt P09385+P09386); assay: E. coli 0.157:H7 Shiga Toxin SOP - stx2 screening assay; type: functional; parameters: scale not given: direction of the effect not stated beside the values; settings: 30 µM

| SMILES | Percent Effect [%] |
| --- | --- |
| CN(C)c1ccc(C(=O)NCC2(c3ccccc3)CCOCC2)cc1 | -24.7 |
| CCc1ccc(OCC(O)CN2CCC(O)CC2)cc1 (stereo not given) | 16.1 |
| CCn1cc(NC(=O)C2CCN(CCOC(C)C)CC2)cn1 | 17.1 |
| CC(C)NC(=O)Nc1ccc(CNCc2cccc(OC(F)F)c2)cc1 | -103 |
| CCN(CC)C1CCN(C(=O)NCc2nncn2CC)CC1 | -26 |
| COC(=O)CS(=O)(=O)CCC(=O)N1CCCC1c1ccsc1 (stereo not given) | -0.403 |
| Cc1ccc(NC(=O)N(C)Cc2cnn(C)c2)cc1OCC(F)F | -4.22 |
| CN1CCOC(CNC(=O)CCCOc2ccccc2F)C1 (stereo not given) | -33.1 |
| O=C(NCC1CC1)Nc1cccc(N2CCN(CC3CC3)CC2)c1 | -38.1 |
| O=C(Cc1ccccc1F)N1CCN(C(=O)c2ccoc2)CC1 | -6.64 |
| CCCNC(=O)C(C)NC(=O)CCc1ccccc1Br (stereo not given) | -18.6 |
| CCCC(C)C(=O)N1CCC(n2cccc2C(=O)OC)CC1 (stereo not given) | -16.1 |
| CC(C)CCn1c(=O)nc2n1C(=O)N(c1ccc(F)cc1)C2 | -15.1 |
| Cn1cnnc1S(=O)(=O)C1CCN(S(=O)(=O)c2ccc(F)c(Cl)c2)CC1 | -2.86 |
| CCc1noc(CNc2ccc(F)cc2OCC2CC2)n1 | 0.5 |
| O=C1CCSCC(C(=O)N2CCN(C3CCCCC3)CC2)N1 (stereo not given) | -2.45 |
| FC(F)(F)c1cccc(C2(CNCc3ccncc3)CCOCC2)c1 | -27.1 |
| CCc1nc(CCNC(=O)C2CCOC2)sc1C (stereo not given) | 30.6 |
| O=C(Cc1ccc2c(c1)OCCO2)NC1CCN(CC(F)F)CC1 | 11 |
| Cc1nnc(N2CC[C@H](OCC3CC3)[C@@H](Cc3ccccc3)C2)s1 | -15.5 |

| SMILES | Percent Effect [%] |
| --- | --- |
| CC(C)c1nccn1C1CCCN(C(=O)c2ccnc(N(C)C)c2)C1 (stereo not given) | -29.7 |
| CN(C)c1cc(C(=O)N2CCCN(Cc3cscn3)CC2)ccn1 | -13.1 |
| O=C(NCC1CCOCC1)[C@@H]1C[C@@H]2CCN(Cc3ccco3)C[C@H]2O1 | 4.1 |
| CCc1cnc2c(c1NCc1cccc(OC)c1)c(=O)n(C)c(=O)n2C | -21.5 |
| Cc1cc(C)n(CC2CCCN2CCS(=O)(=O)c2ccccc2)n1 (stereo not given) | -9.51 |
| COc1ccc(F)cc1C(C(=O)O)N1CCSCC1 (stereo not given) | 9.21 |
| CCc1noc(C(C)N2CCN(Cc3ncc(C(C)(C)C)o3)CC2)n1 (stereo not given) | 23.4 |
| O=C(NCCc1cccnc1)N1CCCC1c1ccsc1 (stereo not given) | 1.93 |
| Cc1noc(C)c1-c1cncc(C2CCCN2Cc2ccncc2)n1 (stereo not given) | -6.19 |
| CC1c2ncc(CN3CCN(C)CC3)n2CCN1Cc1cccnc1 (stereo not given) | -23.1 |
| CC(Cn1cccn1)NC(=O)NCCc1ccc(Cl)s1 (stereo not given) | -19.2 |
| COc1ccc(-n2ccc(C(=O)N3CCC(C(N)=O)C3)n2)cc1 (stereo not given) | 19.6 |
| CCS(=O)(=O)N1Cc2nccn2CC(Cn2nc(C)nc2C)C1 (stereo not given) | 6.38 |
| Cc1nn(-c2ccccc2)cc1C(=O)N1CCCC(n2cccn2)C1 (stereo not given) | -27.4 |
| O=C(c1ccncc1)N1CCCn2c(CN3CCCCC3)nnc2C1 | -4.1 |
| CNC(=O)[C@@]12CCC3(CCN(S(C)(=O)=O)CC3)[C@@H]1CN(S(C)(=O)=O)C2 | -5.23 |
| OC(COCc1ccc(Cl)cc1)CN1CCC(c2ccn[nH]2)CC1 (stereo not given) | -33 |
| CN(C)C(=O)NC[C@H]1OC[C@@H]2CCN(Cc3ccoc3)C[C@@H]21 | -22.6 |
| CCN1C[C@@H]2[C@@H](OC)CCN(S(=O)(=O)c3ccccc3)[C@@H]2C1 | -20.4 |
| COc1ccc(CN2CCC3(CC2)CCN(c2ncccn2)CC3)cc1 | -0.95 |
